# In PubChem BioAssay:
# Activity calls are given as the source filed them.
# What was measured:
# [1] = optical density shifts of acrAB sulA E. coli – strain DRC41, OD650, 48 h, E. coli filamentation inducer project, primary screen (AID 1152); details: higher = more signal, called active from +8 up or from −8 down;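 further: E. coli MC1000 strain DRC41 lacking acrAB efflux pump and sulA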
# [2] = probe aLefty1 binding on compound microarray – biochemical, small-molecule microarray, 635/667 nm fluorescence, primary screen (AID 1153); details: higher = more signal;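 further: score merges spot fluorescence with signal-to-noise ratio from the scanned slide images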
# [3] = plasmodial surface anion channel blockers, osmotic lysis – cell-based, P. falciparum Indochina, OD700, 1 h, primary screen (AID 1154); details: P. falciparum Indochina infected RBC osmotic lysis, higher = more signal, called active from +8 up or from −8 down
# [4] = plasmodial surface anion channel blockers, osmotic lysis – cell-based, P. falciparum Indochina, OD700, 2 h, primary screen (AID 1155);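 further: lysis reports solute entry through the parasite surface anion channel PSAC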; details: P. falciparum Indochina infected erythrocytes, higher = more signal, called active from +8 up or from −8 down
# [5] = changes in parasitized red cell lysis, either direction – P. falciparum Indochina, OD700, 3 h, PSAC antagonist project, primary screen (AID 1156); details: P. falciparum-infected erythrocytes, osmotic lysis, higher = more signal, called active from +8 up or from −8 down
# [6] = plasmodial surface anion channel blockers, osmotic lysis – cell-based, P. falciparum Indochina, OD700, 18 h, primary screen (AID 1157); details: P. falciparum Indochina infected erythrocytes, osmotic lysis OD700, 18 h; higher = more signal, called active from +8 up or from −8 down
# [7] = S6 kinase pathway phospho-S6 level changes – cell-based, A549, cytoblot, luminescence, serum-stimulated, primary screen (AID 1158); details: 5 h, higher = more signal;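 further: serum-stimulated A549 lung adenocarcinoma cells; signal is phosphorylated S6 detected by cytoblot immunostaining with HRP secondary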
# [8] = biological target: NADPH oxidase 2 (Homo sapiens) (UniProt P04839); assay: compounds shifting NOX2 Amplex Red fluorescence – cell-based, HEK293-NOX2, PMA-stimulated, NOX inhibitor project, primary screen (AID 1159); details: 45 min, higher = more signal, called active from +8 up or from −8 down; further: test concentration not given here
# Chain of NADPH oxidase 2 (Homo sapiens) (P04839 whole entry, looked up): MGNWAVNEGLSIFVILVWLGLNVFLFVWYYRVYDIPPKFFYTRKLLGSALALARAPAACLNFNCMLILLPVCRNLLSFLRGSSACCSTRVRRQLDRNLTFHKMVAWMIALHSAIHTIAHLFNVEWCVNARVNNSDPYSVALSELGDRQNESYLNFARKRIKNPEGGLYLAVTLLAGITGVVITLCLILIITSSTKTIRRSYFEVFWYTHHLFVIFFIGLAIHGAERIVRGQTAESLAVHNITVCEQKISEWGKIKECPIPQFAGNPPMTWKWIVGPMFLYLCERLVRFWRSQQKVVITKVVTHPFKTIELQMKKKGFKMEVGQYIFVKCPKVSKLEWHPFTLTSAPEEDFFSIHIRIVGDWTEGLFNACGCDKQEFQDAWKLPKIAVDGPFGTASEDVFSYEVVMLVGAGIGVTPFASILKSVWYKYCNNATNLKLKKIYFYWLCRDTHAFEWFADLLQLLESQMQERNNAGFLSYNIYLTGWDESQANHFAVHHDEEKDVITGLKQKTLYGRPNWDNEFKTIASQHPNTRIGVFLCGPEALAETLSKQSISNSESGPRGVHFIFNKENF
# [9] = biological target: NADPH oxidase 4 (Homo sapiens) (UniProt Q9NPH5); assay: compounds shifting NOX4 Amplex Red fluorescence – cell-based, HEK293-NOX4, tetracycline-induced, NOX inhibitor project, primary screen (AID 1160); details: HEK293-NOX4, Amplex Red H2O2 fluorescence, 45 min; higher = more signal, called active from +8 up or from −8 down
# Chain of NADPH oxidase 4 (Homo sapiens) (Q9NPH5 whole entry, looked up): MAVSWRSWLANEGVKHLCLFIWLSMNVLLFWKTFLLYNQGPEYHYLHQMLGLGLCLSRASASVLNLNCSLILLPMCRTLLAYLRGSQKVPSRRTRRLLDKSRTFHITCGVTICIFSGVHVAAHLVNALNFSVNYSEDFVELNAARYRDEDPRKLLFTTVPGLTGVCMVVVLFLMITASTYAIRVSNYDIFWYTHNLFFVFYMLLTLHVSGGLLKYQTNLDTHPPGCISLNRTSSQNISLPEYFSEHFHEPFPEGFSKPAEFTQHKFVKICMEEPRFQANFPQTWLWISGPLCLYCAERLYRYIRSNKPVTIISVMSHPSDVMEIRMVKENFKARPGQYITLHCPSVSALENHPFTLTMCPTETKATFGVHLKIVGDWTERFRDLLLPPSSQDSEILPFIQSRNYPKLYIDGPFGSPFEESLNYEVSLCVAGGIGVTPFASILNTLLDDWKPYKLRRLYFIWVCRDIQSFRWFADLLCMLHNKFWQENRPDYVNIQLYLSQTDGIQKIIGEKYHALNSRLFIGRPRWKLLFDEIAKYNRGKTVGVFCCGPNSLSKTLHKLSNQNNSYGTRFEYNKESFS
# [10] = biological target: NADPH oxidase 5 (Homo sapiens) (UniProt Q96PH1); assay: compounds shifting NOX5 Amplex Red fluorescence – cell-based, HEK293-NOX5, NOX inhibitor project, primary screen (AID 1161); details: HEK293-NOX5, ionomycin, 45 min, higher = more signal
# Chain of NADPH oxidase 5 (Homo sapiens) (Q96PH1 whole entry, looked up): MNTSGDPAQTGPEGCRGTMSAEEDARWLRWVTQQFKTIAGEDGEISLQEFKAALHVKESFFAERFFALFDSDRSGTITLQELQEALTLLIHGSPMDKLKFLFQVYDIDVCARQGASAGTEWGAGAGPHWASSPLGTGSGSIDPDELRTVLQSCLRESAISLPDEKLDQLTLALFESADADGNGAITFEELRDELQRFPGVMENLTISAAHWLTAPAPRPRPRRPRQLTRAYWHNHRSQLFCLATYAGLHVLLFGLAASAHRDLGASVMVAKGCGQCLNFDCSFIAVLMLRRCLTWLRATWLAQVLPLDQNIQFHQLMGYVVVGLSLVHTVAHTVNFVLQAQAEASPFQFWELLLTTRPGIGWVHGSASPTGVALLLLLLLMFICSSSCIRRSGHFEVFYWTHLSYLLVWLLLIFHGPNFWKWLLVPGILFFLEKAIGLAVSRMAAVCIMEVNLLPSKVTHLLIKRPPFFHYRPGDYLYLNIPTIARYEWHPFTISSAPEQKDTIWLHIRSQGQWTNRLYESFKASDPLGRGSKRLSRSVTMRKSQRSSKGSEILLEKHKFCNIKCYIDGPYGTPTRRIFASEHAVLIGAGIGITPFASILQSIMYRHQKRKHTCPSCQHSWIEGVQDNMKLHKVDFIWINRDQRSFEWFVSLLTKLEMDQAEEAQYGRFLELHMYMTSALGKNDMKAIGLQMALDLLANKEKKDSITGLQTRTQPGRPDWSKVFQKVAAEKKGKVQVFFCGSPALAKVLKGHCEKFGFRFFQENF
SMILES,z-score [1],composite z-score [2],z-score [3],z-score [4],z-score [5],z-score [6],z-score [7],z-score [8],z-score [9],z-score [10]
COC(=O)C(CC#Cc1ccc2c(c1)[C@]1(C(=O)N2)[C@H](c2ccc(OCCO)cc2)N2[C@H](c3ccccc3)[C@H](c3ccccc3)OC(=O)[C@H]2[C@@H]1C(=O)NC[C@H](O)c1ccccc1)C(=O)OC,1.57 (inactive),0.0903,2.5 (inactive),1.14 (inactive),0.829 (inactive),0.664 (inactive),0.219,2.1 (inactive),1.2 (inactive),0.489
CCCNC(=O)[C@@H]1c2ccccc2C(=O)N(Cc2ccccc2)[C@H]1c1ccc(CO)cc1,-0.731 (inactive),-0.0508,1.36 (inactive),-0.325 (inactive),1.41 (inactive),0.0842 (inactive),0.0533,-0.802 (inactive),-1.63 (inactive),-2.53
C=CCN1C(=O)[C@]2(O[C@H](CCO)[C@@H]([Si](C)(C)c3ccc(OC)cc3)[C@@H]2C)c2cc(NC(=O)[C@H](C)O)ccc21,-0.589 (inactive),0.174,9.01 (active),2.65 (inactive),-0.212 (inactive),1.43 (inactive),1.23,0.911 (inactive),1.26 (inactive),0.375
CC(C)N1CC=CC23O[C@@H]4C=CCOC(=O)[C@@H]4[C@H]2C(=O)N(CCO)[C@@H]3C1=O (stereo not given in full),0.759 (inactive),-0.0559,-0.0173 (inactive),0.257 (inactive),-0.288 (inactive),0.6 (inactive),0.121,0.603 (inactive),0.865 (inactive),0.913
C=CCOC(=O)[C@H]1[C@@H]2C(=O)O[C@@H](c3ccccc3)[C@@H](c3ccccc3)N2[C@@H](c2ccc(OCCOC(=O)[C@@H]3C[C@@H]4C(=O)N5CCC[C@H]5C(=O)N4[C@@H]3c3ccc(O)cc3)cc2)[C@]12C(=O)Nc1ccccc12,0.891 (inactive),0.137,2.72 (inactive),1.04 (inactive),2.96 (inactive),0.668 (inactive),0.193,1.64 (inactive),1.21 (inactive),1.57
O=C1O[C@H](c2ccccc2)[C@H](c2ccccc2)N2[C@H]1[C@@H](C(=O)Nc1nc3ccccc3s1)[C@]1(C(=O)Nc3ccccc31)[C@H]2c1ccc(O)cc1,-0.626 (inactive),-0.294,1.53 (inactive),2.51 (inactive),0.486 (inactive),1.69 (inactive),0.192,0.844 (inactive),0.479 (inactive),0.201
COc1ccc(C#Cc2ccc3c(c2)[C@]2(C(=O)N3)[C@H](C(=O)NC[C@H](O)c3ccccc3)[C@H]3C(=O)O[C@H](c4ccccc4)[C@H](c4ccccc4)N3[C@@H]2c2ccccc2OCCO)cc1,-0.13 (inactive),0.29,1.78 (inactive),1.95 (inactive),-0.054 (inactive),1.41 (inactive),-0.0009,1.53 (inactive),0.36 (inactive),0.24
[N-]=[N+]=NCc1ccccc1[C@@H]1OC(c2ccc(OCCCO)cc2)=N[C@]1(Cc1ccccc1)C(=O)N1CCCCC1,1.22 (inactive),0.33,21.5 (active),4.66 (inactive),1.78 (inactive),1.3 (inactive),-0.205,-0.84 (inactive),0.453 (inactive),-1.26
COCCOC(=O)N1C(=O)[C@@]2(c3cc(C#CC4=CCCCC4)ccc31)[C@H](C(=O)N1CCc3cc(OC)c(OC)cc3C1)[C@H]1C(=O)O[C@H](c3ccccc3)[C@H](c3ccccc3)N1[C@@H]2c1ccccc1OCCO,0.585 (inactive),-0.012,2.4 (inactive),0.876 (inactive),0.827 (inactive),0.703 (inactive),-0.113,1.72 (inactive),0.58 (inactive),1.99
CCOC(=O)C[C@H]1[C@H](OC(=O)c2ccc(-c3ccccc3)cc2)[C@@H](NC(=O)c2ccc3ccccc3c2)c2cc(OCCCO)ccc2N1C(=O)Cc1ccc(OC)cc1,0.107 (inactive),-0.304,2.49 (inactive),0.927 (inactive),1.21 (inactive),0.263 (inactive),0.452,-1.1 (inactive),-0.0144 (inactive),-1.47
N#Cc1ccc(NN2C(C(O)c3cccs3)C=CC3C(=O)N(c4ccccc4)C(=O)C32)cc1 (stereo not given),-0.127 (inactive),0.0262,5.65 (inactive),-0.131 (inactive),0.832 (inactive),-0.741 (inactive),0.578,-2.12 (inactive),-5.34 (inactive),-3.05
